# From PubChem BioAssay (EPA / NIEHS)
# Results filed as inconclusive are left out. Active and inactive are the calls of the source. Rule for the calls: active = hit-call score of the fitted dose curve at least 0.9, where 1 is the maximum; inconclusive = response in the unintended direction; inactive = score below 0.9.
# Columns and labels:
# [1] = system: NCBI gene 24521; test: NVS_IC_rKATPCh: NovaScreen (NVS) Ion Channel Assay for rat Potassium Channel, ATP-Sensitive (KATPCh) (AID 2283319)
# In short: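 Primary duplicate screen at 25 uM, then singleton concentration series to 50 uM maximum, in a rat cortex membrane radioligand displacement assay. Binding measured by filtration and scintillation 2 h post-dose; DMSO baseline.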
# [2] = target: rat Glutamate, AMPA Site (AMPA), Gria1 (gene 50592) (UniProt P19490); test: NVS_LGIC_rAMPA: NovaScreen (NVS) Ligand-Gated Ion Channel Assay for rat Glutamate, AMPA Site (AMPA) (AID 2283324)
# In short: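 Screening at 25 uM in duplicate preceded concentration series reaching 50 uM for qualifying compounds. Radioligand displacement on rat forebrain membranes, 1 h, filter-based scintillation readout; reduced binding relative to DMSO.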
# [3] = target: Voltage-gated inwardly rectifying potassium channel KCNH2 (Homo sapiens) (UniProt Q12809); test: NVS_IC_hKhERGCh: NovaScreen (NVS) Ion Channel Assay for human Potassium Channel ERG (KhERGCh) (AID 2283333)
# In short: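 Membranes from CHO cells expressing human ERG; displacement of radioligand measured by filtration and scintillation after 0.75 h. Single-concentration duplicate screen at 25 uM, then concentration-response for actives; DMSO baseline.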
# [4] = target: bovine Gamma-Aminobutyric Acid Type A Receptor Agonist (GABAR Agonist), GABRA1 (gene 780973) (UniProt P08219); test: NVS_LGIC_bGABAR_Agonist: NovaScreen (NVS) Ligand-Gated Ion Channel Assay for bovine Gamma-Aminobutyric Acid Type A Receptor Agonist (GABAR Agonist) (AID 2283338)
# In short: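 Radioligand binding to bovine cerebellar membranes in agonist format, read by filter-based scintillation counting after 1 h. Primary screen in duplicate at 25 uM, with actives followed in concentration series. Gain of signal versus DMSO.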
# [5] = target: bovine Gamma-Aminobutyric Acid Type A Receptor BDZ, alpha 1 site (GABARa1), GABRA1 (gene 780973) (UniProt P08219); test: NVS_LGIC_bGABARa1: NovaScreen (NVS) Ligand-Gated Ion Channel Assay for bovine Gamma-Aminobutyric Acid Type A Receptor BDZ, alpha 1 site (GABARa1) (AID 2283321)
# In short: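 Bovine cortex membrane preparation, benzodiazepine site on GABA-A alpha1; specific radioligand displacement read after 0.75 h by filtration and scintillation. Screen at 25 uM, then singleton titrations up to 50 uM; DMSO baseline.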
# [6] = target: rat Gamma-Aminobutyric Acid Type A Receptor BDZ, alpha 6 site (GABARa6), Gabra6 (gene 29708) (UniProt P30191); test: NVS_LGIC_rGABARa6: NovaScreen (NVS) Ligand-Gated Ion Channel Assay for rat Gamma-Aminobutyric Acid Type A Receptor BDZ, alpha 6 site (GABARa6) (AID 2283339)
# In short: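 Actives from a 25 uM duplicate screen were retested in concentration series (max 50 uM). Specific radioligand displacement from rat cerebellar membranes was counted by filter-based scintillation at 1 h; DMSO served as baseline.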
# [7] = target: rat Oxytocin Receptor (OXT), Oxtr (gene 25342) (UniProt P70536); test: NVS_GPCR_rOXT: NovaScreen (NVS) G Protein-Coupled Receptor Assay for rat Oxytocin Receptor (OXT) (AID 2283330)
# In short: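 Binding to rat uterine membrane receptor was followed by scintillation counting of filter-trapped radioligand after 1 h. A 25 uM duplicate single-point screen preceded concentration series with a top of 50 uM. Signal loss was analysed relative to DMSO.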
# [8] = target: human Androgen Receptor (AR), AR (gene 367) (UniProt P10275); test: NVS_NR_hAR: NovaScreen (NVS) Nuclear Receptor Binding Assay for human Androgen Receptor (AR) (AID 2283332)
# In short: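 Radioligand competitive binding, scintillation read-out, in cell-free extract from LnCAP, measured 20 h after dosing. Screened first in duplicate at 25 uM, then concentration series for actives; activity fitted against DMSO.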
# [9] = target: human Serotonin, 5-Hydroxytryptamine Receptor 3 (5HT3), HTR3A (gene 3359) (UniProt P46098); test: NVS_LGIC_h5HT3: NovaScreen (NVS) Ligand-Gated Ion Channel Assay for human Serotonin, 5-Hydroxytryptamine Receptor 3 (5HT3) (AID 2283325)
# In short: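 Initially tested at 25 uM in duplicate, then up to 50 uM in concentration-response for actives, compounds competed with a radioligand for HEK293-derived human 5-HT3 receptor. Bound counts were measured by filtration and scintillation at 1 h; loss of signal versus DMSO.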
# [10] = target: rat Gamma-Aminobutyric Acid Type A Receptor, Non-Selective (GABAR-NonSelective), Gabra1 (gene 29705) (UniProt P62813); test: NVS_LGIC_rGABAR_NonSelective: NovaScreen (NVS) Ligand-Gated Ion Channel Assay for rat Gamma-Aminobutyric Acid Type A Receptor, Non-Selective (GABAR-NonSelective) (AID 2283326)
# In short: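 Compounds were first screened in duplicate at 25 uM, with actives run as singleton concentration series (max 50 uM). Binding of a radioligand to rat whole-brain GABA-A preparation was measured by filtration and scintillation counting after 1 h, DMSO baseline.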
# [11] = target: human Constitutive Androstane Receptor (CAR), NR1I3 (gene 9970) (UniProt Q14994); test: NVS_NR_hCAR_Agonist: NovaScreen (NVS) Nuclear Receptor Binding Assay for human Constitutive Androstane Receptor Agonism (CAR) (AID 2283328)
# In short: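 Actives from a 25 uM duplicate screen were retested in singleton concentration series to 50 uM max. Biochemical TR-FRET assay on extracted CAR protein measured 1 h post-dose, with signal increase over DMSO control.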
# [12] = target: rat Glutamate, MK-801 Agonist Site (GluNMDA_MK801), Grin1 (gene 24408) (UniProt P35439); test: NVS_LGIC_rGluNMDA_MK801_Agonist: NovaScreen (NVS) Ligand-Gated Ion Channel Assay for rat Glutamate, MK-801 Agonist Site (GluNMDA_MK801) (AID 2283340)
# In short: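 Rat forebrain membrane preparation; MK-801-site radioligand binding read by filtration and scintillation after 1.5 h. Single-point 25 uM duplicate screen, followed by singleton concentration series to 50 uM max; DMSO baseline.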
# [13] = target: rat Glycine Receptor, Strychnine-sensitive (GlyRStrySens), Glra1 (gene 25674) (UniProt P07727); test: NVS_LGIC_rGlyRStrySens: NovaScreen (NVS) Ligand-Gated Ion Channel Assay for rat Glycine Receptor, Strychnine-sensitive (GlyRStrySens) (AID 2283341)
# In short: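 Radioligand displacement on rat spinal cord membranes, 1 hr, filter scintillation read-out. Single-concentration duplicate screen at 25 uM; chemicals meeting threshold (e.g., 30% inhibition) rerun in concentration-response up to 50 uM. Loss of binding fitted versus DMSO.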
# [14] = target: rat Peripheral-type Benzodiazepine Receptor (PBR), Tspo (gene 24230) (UniProt P16257); test: NVS_MP_rPBR: NovaScreen (NVS) Membrane Protein Assay for rat Peripheral-type Benzodiazepine Receptor (PBR) (AID 2283335)
# In short: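 Single-concentration duplicate screening at 25 uM preceded concentration-series retesting of actives. Binding of a specific radioligand to rat kidney membrane PBR was read by filtration radiodetection after 1 h, with plate-wise positive and negative controls.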
# [15] = target: human Peripheral-type Benzodiazepine Receptor (PBR), TSPO (gene 706) (UniProt P30536); test: NVS_MP_hPBR: NovaScreen (NVS) Membrane Protein Assay for human Peripheral-type Benzodiazepine Receptor (PBR) (AID 2283331);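 note: hits reduce radioligand binding relative to DMSO baseline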
# In short: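 Cell-free binding to human colonic membrane preparations measured by filter-based scintillation counting after 1 h. Compounds first run at 25 uM in duplicate, then concentration series for actives; signal loss against DMSO baseline.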
# [16] = NVS_IC_rCaBTZCHL: NovaScreen (NVS) Ion Channel Assay for Calcium Channel, Type L, Benzothiazepine Site (CaBTZCHL) (AID 2283337)
# In short: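 Rat cortical membrane preparation, cell-free. Radioligand displaced by test chemical; 1.5 h incubation; filtration, scintillation count. DMSO = negative control/baseline. Primary: duplicate, 25 uM; secondary: concentration series.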
# [17] = target: rat Thyrotropin Releasing Hormone Receptor (TRH), Trhr (gene 25570) (UniProt Q01717); test: NVS_GPCR_rTRH: NovaScreen (NVS) G Protein-Coupled Receptor Assay for rat Thyrotropin Releasing Hormone Receptor (TRH) (AID 2283329);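 note: hit means lower bound tracer signal versus DMSO baseline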
# In short: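 Rat forebrain membrane prep, radioligand displacement, filter scintillation readout at 4 h. Single conc 25 uM, duplicate; actives retested as concentration series. DMSO = negative control/baseline.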
# Chain of rat Peripheral-type Benzodiazepine Receptor (PBR), Tspo (gene 24230) (P16257 whole entry, looked up): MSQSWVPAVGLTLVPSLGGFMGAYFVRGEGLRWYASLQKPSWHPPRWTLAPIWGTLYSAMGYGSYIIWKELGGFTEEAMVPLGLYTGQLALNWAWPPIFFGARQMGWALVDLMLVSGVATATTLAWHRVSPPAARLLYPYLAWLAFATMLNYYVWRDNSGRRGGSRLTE
# Chain of human Peripheral-type Benzodiazepine Receptor (PBR), TSPO (gene 706) (P30536 whole entry, looked up): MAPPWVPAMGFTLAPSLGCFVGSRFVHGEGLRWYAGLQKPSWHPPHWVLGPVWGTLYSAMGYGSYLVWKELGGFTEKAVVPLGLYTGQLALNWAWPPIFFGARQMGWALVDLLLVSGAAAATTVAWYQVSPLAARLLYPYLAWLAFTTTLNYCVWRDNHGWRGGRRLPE
# Chain of human Androgen Receptor (AR), AR (gene 367) (P10275 whole entry, looked up): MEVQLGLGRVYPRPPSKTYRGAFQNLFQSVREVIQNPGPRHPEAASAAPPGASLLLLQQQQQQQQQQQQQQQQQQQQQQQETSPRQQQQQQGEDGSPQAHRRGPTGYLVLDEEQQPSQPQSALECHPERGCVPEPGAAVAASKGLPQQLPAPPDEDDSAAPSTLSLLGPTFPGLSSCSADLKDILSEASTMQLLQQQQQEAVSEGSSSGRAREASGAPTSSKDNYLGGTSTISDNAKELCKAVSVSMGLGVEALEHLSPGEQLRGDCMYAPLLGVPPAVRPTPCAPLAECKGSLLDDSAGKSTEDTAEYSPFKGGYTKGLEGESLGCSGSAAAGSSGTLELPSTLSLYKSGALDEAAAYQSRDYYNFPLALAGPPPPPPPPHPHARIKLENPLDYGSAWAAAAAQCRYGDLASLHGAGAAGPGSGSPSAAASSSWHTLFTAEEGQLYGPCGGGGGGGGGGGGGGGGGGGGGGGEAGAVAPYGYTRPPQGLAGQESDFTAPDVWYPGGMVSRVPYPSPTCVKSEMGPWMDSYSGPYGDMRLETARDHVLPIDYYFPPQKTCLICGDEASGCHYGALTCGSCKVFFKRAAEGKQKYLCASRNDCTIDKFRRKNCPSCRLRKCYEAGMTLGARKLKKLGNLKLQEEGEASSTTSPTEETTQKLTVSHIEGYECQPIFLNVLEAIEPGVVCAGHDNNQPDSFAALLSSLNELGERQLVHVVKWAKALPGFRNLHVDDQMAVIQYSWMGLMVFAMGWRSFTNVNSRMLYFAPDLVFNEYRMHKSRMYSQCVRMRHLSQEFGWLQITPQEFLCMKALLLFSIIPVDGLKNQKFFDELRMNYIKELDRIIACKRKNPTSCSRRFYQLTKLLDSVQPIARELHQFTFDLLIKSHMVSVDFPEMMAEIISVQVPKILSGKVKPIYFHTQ
# Chain of Voltage-gated inwardly rectifying potassium channel KCNH2 (Homo sapiens) (Q12809 whole entry, looked up): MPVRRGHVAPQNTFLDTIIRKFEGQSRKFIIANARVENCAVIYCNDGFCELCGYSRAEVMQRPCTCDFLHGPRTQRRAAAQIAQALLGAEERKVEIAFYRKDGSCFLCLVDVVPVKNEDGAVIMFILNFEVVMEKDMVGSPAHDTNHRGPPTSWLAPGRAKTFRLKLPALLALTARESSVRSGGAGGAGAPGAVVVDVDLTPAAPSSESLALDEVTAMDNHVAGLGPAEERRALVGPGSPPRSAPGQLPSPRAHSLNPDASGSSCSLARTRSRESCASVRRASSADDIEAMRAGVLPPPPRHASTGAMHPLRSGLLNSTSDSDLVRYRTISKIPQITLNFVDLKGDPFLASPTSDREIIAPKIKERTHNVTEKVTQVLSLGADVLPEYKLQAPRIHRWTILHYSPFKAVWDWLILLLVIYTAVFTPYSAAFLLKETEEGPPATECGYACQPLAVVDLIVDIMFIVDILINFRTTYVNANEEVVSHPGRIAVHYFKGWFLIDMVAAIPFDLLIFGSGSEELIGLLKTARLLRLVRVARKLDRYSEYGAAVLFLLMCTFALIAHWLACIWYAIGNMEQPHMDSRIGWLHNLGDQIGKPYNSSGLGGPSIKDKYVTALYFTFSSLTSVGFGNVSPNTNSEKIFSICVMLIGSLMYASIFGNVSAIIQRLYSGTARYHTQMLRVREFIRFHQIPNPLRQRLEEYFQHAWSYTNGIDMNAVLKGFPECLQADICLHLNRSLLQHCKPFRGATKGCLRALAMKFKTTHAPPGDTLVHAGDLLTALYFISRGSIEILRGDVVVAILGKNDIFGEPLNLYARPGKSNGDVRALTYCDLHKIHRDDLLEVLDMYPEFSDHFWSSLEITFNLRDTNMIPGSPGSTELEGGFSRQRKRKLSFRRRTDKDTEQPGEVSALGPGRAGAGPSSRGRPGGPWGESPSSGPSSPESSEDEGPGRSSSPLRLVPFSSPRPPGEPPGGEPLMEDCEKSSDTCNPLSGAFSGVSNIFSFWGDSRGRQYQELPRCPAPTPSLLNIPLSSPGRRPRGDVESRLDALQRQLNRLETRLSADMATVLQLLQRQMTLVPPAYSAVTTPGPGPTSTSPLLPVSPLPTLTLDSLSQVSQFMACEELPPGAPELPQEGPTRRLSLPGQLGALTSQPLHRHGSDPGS
# Chain of rat Glutamate, AMPA Site (AMPA), Gria1 (gene 50592) (P19490 whole entry, looked up): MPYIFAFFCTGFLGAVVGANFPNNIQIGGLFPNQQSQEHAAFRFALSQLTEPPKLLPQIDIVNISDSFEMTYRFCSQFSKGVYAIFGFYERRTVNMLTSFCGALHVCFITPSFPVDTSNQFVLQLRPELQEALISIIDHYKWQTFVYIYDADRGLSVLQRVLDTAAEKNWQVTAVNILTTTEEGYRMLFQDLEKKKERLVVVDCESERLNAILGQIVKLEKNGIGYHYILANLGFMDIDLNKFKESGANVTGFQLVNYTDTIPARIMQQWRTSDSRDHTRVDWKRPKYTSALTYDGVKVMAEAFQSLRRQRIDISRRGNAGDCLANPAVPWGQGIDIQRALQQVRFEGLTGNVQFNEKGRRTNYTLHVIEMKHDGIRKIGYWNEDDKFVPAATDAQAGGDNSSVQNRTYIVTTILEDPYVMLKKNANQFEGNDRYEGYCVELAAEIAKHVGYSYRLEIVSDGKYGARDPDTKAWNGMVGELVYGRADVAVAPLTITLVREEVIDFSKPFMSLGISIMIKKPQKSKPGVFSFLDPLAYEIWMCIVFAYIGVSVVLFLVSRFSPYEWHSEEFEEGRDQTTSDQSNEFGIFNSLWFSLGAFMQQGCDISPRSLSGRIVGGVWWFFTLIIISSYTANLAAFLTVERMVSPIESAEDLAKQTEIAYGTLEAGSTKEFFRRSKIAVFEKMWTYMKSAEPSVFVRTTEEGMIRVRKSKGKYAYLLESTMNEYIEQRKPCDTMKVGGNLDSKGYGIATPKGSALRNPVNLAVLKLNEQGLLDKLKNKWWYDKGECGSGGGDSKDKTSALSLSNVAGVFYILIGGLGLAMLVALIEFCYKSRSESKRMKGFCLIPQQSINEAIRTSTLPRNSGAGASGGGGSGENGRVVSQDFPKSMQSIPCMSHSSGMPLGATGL
# Chain of human Constitutive Androstane Receptor (CAR), NR1I3 (gene 9970) (Q14994 whole entry, looked up): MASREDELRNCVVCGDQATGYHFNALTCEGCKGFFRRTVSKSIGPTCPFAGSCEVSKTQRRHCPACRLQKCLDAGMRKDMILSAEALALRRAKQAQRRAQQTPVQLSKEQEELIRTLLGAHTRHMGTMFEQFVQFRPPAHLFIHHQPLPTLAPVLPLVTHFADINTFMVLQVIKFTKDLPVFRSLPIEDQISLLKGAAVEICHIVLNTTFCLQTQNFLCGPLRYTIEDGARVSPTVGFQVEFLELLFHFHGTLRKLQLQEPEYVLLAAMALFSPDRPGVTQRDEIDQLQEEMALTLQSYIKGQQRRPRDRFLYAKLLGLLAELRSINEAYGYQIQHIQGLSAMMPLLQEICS
# Chain of rat Gamma-Aminobutyric Acid Type A Receptor BDZ, alpha 6 site (GABARa6), Gabra6 (gene 29708) (P30191 whole entry, looked up): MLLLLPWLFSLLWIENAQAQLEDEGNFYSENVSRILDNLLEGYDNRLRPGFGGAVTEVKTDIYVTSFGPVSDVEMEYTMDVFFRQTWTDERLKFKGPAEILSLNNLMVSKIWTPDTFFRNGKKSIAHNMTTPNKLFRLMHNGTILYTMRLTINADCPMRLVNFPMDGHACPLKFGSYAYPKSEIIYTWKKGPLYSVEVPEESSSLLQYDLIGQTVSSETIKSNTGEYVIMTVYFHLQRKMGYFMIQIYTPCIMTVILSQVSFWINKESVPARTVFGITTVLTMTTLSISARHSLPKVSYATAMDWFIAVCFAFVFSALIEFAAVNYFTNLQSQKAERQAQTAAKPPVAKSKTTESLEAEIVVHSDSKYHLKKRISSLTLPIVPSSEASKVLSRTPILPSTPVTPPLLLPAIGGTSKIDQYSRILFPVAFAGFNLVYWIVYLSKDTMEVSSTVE
# Chain of rat Gamma-Aminobutyric Acid Type A Receptor, Non-Selective (GABAR-NonSelective), Gabra1 (gene 29705) (P62813 whole entry, looked up): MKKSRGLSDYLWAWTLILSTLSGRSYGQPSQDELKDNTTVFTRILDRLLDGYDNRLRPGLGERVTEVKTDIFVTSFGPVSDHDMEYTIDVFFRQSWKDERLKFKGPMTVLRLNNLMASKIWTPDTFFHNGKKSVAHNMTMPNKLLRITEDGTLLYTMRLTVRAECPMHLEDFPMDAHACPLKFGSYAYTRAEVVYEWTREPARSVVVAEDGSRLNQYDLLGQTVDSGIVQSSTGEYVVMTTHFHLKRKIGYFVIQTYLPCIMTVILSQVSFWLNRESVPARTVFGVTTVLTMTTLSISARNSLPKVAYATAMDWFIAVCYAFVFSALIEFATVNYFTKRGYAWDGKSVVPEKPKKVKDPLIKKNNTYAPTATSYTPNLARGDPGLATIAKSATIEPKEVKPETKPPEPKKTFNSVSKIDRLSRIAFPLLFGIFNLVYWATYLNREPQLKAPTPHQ
# Chain of rat Oxytocin Receptor (OXT), Oxtr (gene 25342) (P70536 whole entry, looked up): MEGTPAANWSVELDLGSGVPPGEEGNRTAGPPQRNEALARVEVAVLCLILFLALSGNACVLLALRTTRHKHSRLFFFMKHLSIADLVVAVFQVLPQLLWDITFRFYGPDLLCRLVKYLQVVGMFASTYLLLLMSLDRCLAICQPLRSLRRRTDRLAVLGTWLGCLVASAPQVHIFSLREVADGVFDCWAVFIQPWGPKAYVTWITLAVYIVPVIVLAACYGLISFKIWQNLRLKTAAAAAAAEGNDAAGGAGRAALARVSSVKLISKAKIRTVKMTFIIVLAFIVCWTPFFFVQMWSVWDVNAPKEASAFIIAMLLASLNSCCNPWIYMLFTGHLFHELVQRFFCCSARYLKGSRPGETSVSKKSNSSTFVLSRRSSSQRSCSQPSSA
structure (smiles),measurement,setting,value
C=C(C)C(=O)[O][Sn]([CH2]CCC)([CH2]CCC)[CH2]CCC,outcome,[1],inactive
same,AC50,[2],25 µM (active)
same,outcome,[3],inactive
same,outcome,[4],inactive
Cn1sc(Cl)cc1=O,outcome,[5],inactive
same,outcome,[6],inactive
CC(=O)[O][Hg][c]1ccccc1,AC50,[2],9.18 µM (active)
same,AC50,[7],15.7 µM (active)
same,AC50,[8],16.9 µM (active)
O=C(O)C(F)(F)C(F)(F)C(F)(F)C(F)(F)C(F)(F)C(F)(F)C(F)(F)C(F)(F)C(F)(F)C(F)(F)F,outcome,[9],inactive
CCOP(=S)(OCC)Oc1nc(Cl)c(Cl)cc1Cl,AC50,[10],9.12 µM (active)
same,outcome,[11],inactive
O=C1C2(Cl)C3(Cl)C4(Cl)C(Cl)(Cl)C5(Cl)C3(Cl)C1(Cl)C5(Cl)C24Cl (stereo not drawn),outcome,[11],inactive
CCN1CCC2(CC1)COc1cc3c(cc12)N(C(=O)c1ccc(-c2ccc(-c4nnc(C)o4)cc2C)cc1)CC3,outcome,[3],inactive
same,AC50,[12],39.1 µM (active)
CCC(=O)C(CC(C)N(C)C)(c1ccccc1)c1ccccc1 (stereo not drawn),AC50,[13],18.1 µM (active)
O=C(Cc1ccccc1)c1ccccc1,AC50,[14],9.94 µM (active)
N#CCCO,outcome,[8],inactive
CC(C)CCCCCCOC(=O)c1ccccc1C(=O)OCCCCCCC(C)C,outcome,[15],inactive
O=Cc1cccc(Oc2ccccc2)c1,outcome,[14],inactive
same,outcome,[16],inactive
Clc1ccc(C2(Cn3cncn3)CC(Br)CO2)c(Cl)c1 (stereo not drawn),AC50,[14],14.5 µM (active)
COP(=O)(OC)O/C(=C\Cl)c1cc(Cl)c(Cl)cc1Cl,outcome,[17],inactive
same,AC50,[15],0.401 µM (active)
same,AC50,[14],0.38 µM (active)
CCOP(=S)(OCC)Oc1ccc(S(C)=O)cc1 (stereo not drawn),outcome,[14],inactive
CC(C)(c1ccc(OCC2CO2)cc1)c1ccc(OCC2CO2)cc1 (stereo not drawn),AC50,[15],7.73 µM (active)
same,AC50,[14],4.31 µM (active)
